Pf Dd2 growth – qHTS Primary assay for Inhibitors of Plasmodium falciparum Dd2 growth in vitro; Potency, µM (doses to about 28.9 µM), inactives show top-dose activity, negative = inhibition, most hits filed as inhibitors; actives 4.3% (n = 120,000); P. falciparum Dd2 growth, SYBR Green, 72 h; active means well fitted inhibition curve with a large enough effect;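 further: plate controls were DMSO vehicle for no effect and reference drug for full effect; nearly all actives have a fitted effect of over 65% in size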
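Readout: SYBR Green fluorescence, 485 nm excitation, 535 nm emission, after ~16 h lysis at 37C. Before that, Dd2-infected red cells (2.5% hematocrit) grew 72 h with compound, 29 uM top final concentration.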
Starred values were filed as active, the others as inactive; [ ] = another dose, or the depositor's remark. The entries come from a sample that favours hits as a whole. Potency means the concentration at half of the fitted maximal effect.

Results for O=C(c1cccnc1)N1CCC(c2nnc3n2C(C(=O)N2CCCC2)CC3)CC1 (centres undefined) ?
Pf Dd2 growth: 10.9%

What do the screens show for `COC(=O)C1=C(C)N=C2SC=C(CC(=O)Nc3cc(C)cc(C)c3)N2C1c1ccccc1OC` (centres undefined)?
Pf Dd2 growth: 7.08µM*

What do the screens show for `Cc1cc(Cl)ccc1NC(=O)N1CCCC1c1nncn1-c1ccccc1` (centres undefined)?
Pf Dd2 growth: -6.0%

What do the screens show for `O=S(=O)(NC[C@H]1OC[C@@H](NCc2cccnc2)[C@@H]1O)c1ccccc1`?
Pf Dd2 growth: -7.1%[44.1 µM]

Results for O=C(c1ccc(C(F)(F)F)cc1)N1CC(Oc2ccc(F)cc2F)C1 ?
Pf Dd2 growth: 2.7%

How did CCC(C)NC(=O)Cn1c(-c2cccs2)cc2cc(Cl)ccc21 (centres undefined) do in these assays?
Pf Dd2 growth: -10.9%

Results for COc1ccc(CCN2C(=O)c3[nH]nc(-c4ccccc4O)c3C2c2ccc(O)c(OC)c2)cc1 (centres undefined) ?
Pf Dd2 growth: 10µM*

Results for COc1cccc(CN2Cc3nc(Oc4ccccc4)ccc3OCC2=O)c1 ?
Pf Dd2 growth: inactive

What do the screens show for `CNC(=O)[C@@H]1CN(C(=O)c2n[nH]c3ccccc23)C[C@H]1c1nc(C)no1`?
Pf Dd2 growth: 26.5%

What do the screens show for `COc1ccccc1CC(=O)N1CCCc2ncc(C(=O)Nc3cccc(Cl)c3)cc21`?
Pf Dd2 growth: 2.51µM*

Results for Cc1ncoc1C(=O)N1CCC(N2CC(OCC3CC3)C23CCOCC3)CC1 (centres undefined) ?
Pf Dd2 growth: -7.0%

How did CCN1c2cc(C(=O)NCc3ccc(F)cc3Cl)ccc2C(=O)N2CCCCCC21 (centres undefined) do in these assays?
Pf Dd2 growth: -20.2%

How did CN1CCN(Cc2ccc(Nc3cnc4ccc(-c5ccccc5)nn34)cc2)CC1 do in these assays?
Pf Dd2 growth: 2.24µM*

What do the screens show for `CCn1ncc(N2CCCC(CC(=O)NCCc3cccs3)C2)cc1=O` (centres undefined)?
Pf Dd2 growth: inactive

What do the screens show for `Cc1ccc(Cn2cc(C(=O)c3ccc4c(c3)OCO4)c(=O)c3cc(C)ccc32)cc1`?
Pf Dd2 growth: 10µM*

What do the screens show for `CCC(=O)N1Cc2ccccc2OC2(CCN(C)CC2)C1`?
Pf Dd2 growth: inactive

How did CCCOc1nccnc1NC1CCN(C(=O)C2CCCO2)CC1 (centres undefined) do in these assays?
Pf Dd2 growth: inactive[5.79 µM]

What do the screens show for `Cc1ccc(C(=O)N[C@H]2CO[C@H]3[C@@H]2OC[C@@H]3n2cc(CC3CCCCC3)nn2)cc1`?
Pf Dd2 growth: inactive

What do the screens show for `CCOc1ccccc1Nc1sc(C(=O)c2ccccc2)c(N)c1C(=O)Nc1ccccc1`?
Pf Dd2 growth: inactive

What do the screens show for `CC1(c2ccccc2)N(Cc2ccccc2C#N)C(=O)OC12CCN(C(=O)CN1CCOCC1)CC2` (centres undefined)?
Pf Dd2 growth: -26.4%

Results for Cn1cc(C(=O)NCCc2ccc(Cl)cc2)c(=O)c2cc(S(=O)(=O)N3CCCCC3)ccc21 ?
Pf Dd2 growth: 64.5%

What do the screens show for `CCOC(=O)c1c(C)n(-c2ccccc2)c2ccc(OC(=O)COc3ccccc3)cc12`?
Pf Dd2 growth: 43.1%

How did O=C(O)C(c1cccc2c1OCC2)N1CCCN(c2ncccn2)CC1 (centres undefined) do in these assays?
Pf Dd2 growth: -18.4%

How did Cc1sc2cc(C(=O)NC(C)(C)C)[nH]c2c1CN1CCCCC1 do in these assays?
Pf Dd2 growth: -8.7%

Results for CCN(C(=O)CSc1nc2ccccc2nc1Cc1ccccc1OC)c1ccccc1 ?
Pf Dd2 growth: -10.9%

How did Cc1cc(C)c(NC(=O)C(C)n2c(=O)cc(-c3ccccc3)c3c(C)nn(C)c32)c(C)c1 (centres undefined) do in these assays?
Pf Dd2 growth: 19.9%

Results for CCN(Cc1cnn(C)c1)C(=O)C1CCC(=O)N(Cc2cccc(OC)c2)C1 (centres undefined) ?
Pf Dd2 growth: 27.7%

Results for Cc1ccc(Cl)cc1Nc1nn2c(=O)c3ccc(C(=O)NCc4cccs4)cc3nc2s1 ?
Pf Dd2 growth: inactive

What do the screens show for `CN1CCc2nc3sc(C(=O)Nc4ccccc4C(F)(F)F)c(N)c3cc2C1`?
Pf Dd2 growth: 8.91µM*

Results for CCOC(=O)N1CCc2c(sc3c2c(=O)n(-c2ccc(CC)cc2)c(=O)n3Cc2cccc(Cl)c2)C1 ?
Pf Dd2 growth: -25.9%

How did O=C1CCN(S(=O)(=O)c2ccccc2)CCCN(C(=O)Cc2ccccc2)CCN1 do in these assays?
Pf Dd2 growth: inactive

What do the screens show for `Cn1cccc1C(=O)N1CCC(N2C[C@H](O)C[C@H]2C(=O)NCc2cccnc2)CC1`?
Pf Dd2 growth: 9.7%

How did CC(C)c1ccc(CC(=O)N2CCCc3ncc(C(=O)NCCCn4ccnc4)cc32)cc1 do in these assays?
Pf Dd2 growth: -4.9%

From PubChem BioAssay
